The supplement of paper PMC12636033
± gives the standard deviation of the averaged measurements. Over roughly 33,000 sequences, “E-score (rank enrichment, -0.5 to 0.5)” has its median near -0.0043; the highest 2% begin near 0.24. For the sample, the highest values were picked, then their nearest neighbours and some sequences at random.

Each sequence was assayed on 2Sp-muMax20 (muMax20 with two 2,6-bis(methyl)pyridine Cys staples) (assay: PBM 8-mer E-score (E-score (rank enrichment, -0.5 to 0.5)); higher = stronger preferential binding).
Procedure: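 Protein binding microarray (universal PBM chip covering all 10-mers in fixed probe flanks) with chemically synthesized human Max(13-93) bHLH-LZ analogs (not full-length Max) bearing noncanonical residues (hArg, Tha, Aib, Nle at 65) and aromatic Cys staples. Read-out per 8-mer (and its reverse complement): E-score (rank-based enrichment, -0.5 to 0.5) and Z-score of median probe intensity.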

Sequence	PBM 8-mer E-score
ACCGCAAA	-0.161 ± 0.043
AAAGCGCA	0.18 ± 0.0096
ACGGGGCG	0.0718 ± 0.047
CTCACGTC	-0.00269 ± 0.06
GAGCTTCC	-0.0166 ± 0.072
ATGGTATA	0.238 ± 0.028
TGGAACCA	-0.0848 ± 0.06
CTAGTAAA	0.12 ± 0.047
CAATAATC	0.0969 ± 0.081
ACACAGTG	0.0818 ± 0.048
GGCTTACC	-0.108 ± 0.026
GGGCGGGA	0.302 ± 0.009
AGGGTATA	0.24 ± 0.0057
ATACTAAC	0.245 ± 0.041
GATTCACA	0.0451 ± 0.093
ATATTAAG	0.16 ± 0.025
CCGAAGCC	-0.258 ± 0.035
GTAAGTTA	0.0283 ± 0.0067
CTAACTAA	0.0344 ± 0.032
AGGCCCGA	-0.161 ± 0.0046
AGGGTCTG	-0.168 ± 0.019
CACATAAC	0.0249 ± 0.13
AAATCGTG	0.0374 ± 0.006
GAAGGAGA	0.246 ± 0.023
ACTGATTA	0.0334 ± 0.067

Sequence	PBM 8-mer E-score
CACGCGTA	0.175 ± 0.043
GCTCCGAC	-0.215 ± 0.035
GAAAATGC	0.127 ± 0.028
TCGTGTCA	-0.0282 ± 0.02
ACAATACA	0.0638 ± 0.061
ATGGCATC	0.193 ± 0.081
ATACTTTA	0.255 ± 0.07
AAATATAA	0.255 ± 0.03
CCCTGGGA	-0.29 ± 0.01
ACGATACA	0.0917 ± 0.079
AGCTCAGA	-0.181 ± 0.0029
ACCTTAAT	0.0925 ± 0.027
AGGAATAA	0.0163 ± 0.077
TGACCTCA	-0.183 ± 0.016
GAAGCGCC	-0.146 ± 0.03
GAGGCCGC	-0.291 ± 0.046
ATACTAGC	0.117 ± 0.075
TATAGAGA	-0.0265 ± 0.04
ACAGTTAG	0.074 ± 0.026
GCGGCGTA	0.0259 ± 0.057
AAATATTC	0.249 ± 0.043
ATGCGATC	0.00891 ± 0.016
AGAGGGCT	-0.00447 ± 0.07
AATATAAA	0.245 ± 0.03
GCCTCAAC	0.0347 ± 0.072

Sequence	PBM 8-mer E-score
CGCATGCC	0.189 ± 0.053
CGATTGCA	0.000985 ± 0.025
GTTCTTTA	0.000435 ± 0.15
TATATACA	0.11 ± 0.072
TCCAGTAA	0.071 ± 0.076
GCATGCAA	0.244 ± 0.014
ATATCAGG	0.239 ± 0.032
ACGTTAAG	0.137 ± 0.027
AACGGCCT	0.275 ± 0.0083
AGGGCTCG	-0.212 ± 0.027
AAATATAT	0.3135 ± 0.00093
AACCCCAC	0.136 ± 0.032
CTGTAATA	0.134 ± 0.074
ACCTCCCC	0.0632 ± 0.019
AACGCGCC	-0.0607 ± 0.047
TTACTGAA	0.0517 ± 0.035
ATACAAAA	0.359 ± 0.0063
ATTATGTC	-0.0254 ± 0.039
GACTACTA	0.12 ± 0.12
ATTCTCAC	0.0448 ± 0.078
CTTTCGGA	-0.125 ± 0.009
CAATGTAC	0.00633 ± 0.095
GTACTGAA	0.149 ± 0.041
ATTCCACC	0.0112 ± 0.074
CTCCCCCA	-0.103 ± 0.12

Sequence	PBM 8-mer E-score
AAGCTGAC	-0.0135 ± 0.013
GATGTACA	0.165 ± 0.009
CATATTAA	0.247 ± 0.019
AAATAACG	0.289 ± 0.022
AGGAACAT	-0.135 ± 0.031
CATTATAA	0.246 ± 0.1
CAGAGGCC	-0.0446 ± 0.062
ACTCACTG	0.0171 ± 0.1
CAAGTATA	0.142 ± 0.1
ATGATAGC	0.278 ± 0.023
CTGAACAA	-0.00871 ± 0.029
ACTATTAT	0.142 ± 0.1
ATTATGTA	0.252 ± 0.063
AAGGGGCG	-0.00545 ± 0.089
CACACGTC	-0.0411 ± 0.069
ATGGGCAG	0.0154 ± 0.02
TAATGTGA	0.266 ± 0.01
AGCACCGA	-0.129 ± 0.026
ATGATACG	0.271 ± 0.071
AGTAGGGA	0.0183 ± 0.02
AAATGTAC	0.296 ± 0.052
CCACGTCC	-0.117 ± 0.06
GTACCCGA	-0.187 ± 0.12
TCGTCCAA	-0.0225 ± 0.01
AATTATAA	0.3 ± 0.026

Sequence	PBM 8-mer E-score
CATACGTA	0.297 ± 0.012
AAAGGGCT	-0.0325 ± 0.13
TGCCGTAA	-0.113 ± 0.098
AGCCTCTG	-0.079 ± 0.05
TGCTTACA	0.114 ± 0.016
AACGCGCA	0.0173 ± 0.051
TCATATAA	0.227 ± 0.045
AATATATA	0.186 ± 0.0061
AGTGTAAT	0.114 ± 0.14
ATATTCAG	0.126 ± 0.074
AGATATGG	0.168 ± 0.027
GCCCTCCA	-0.00293 ± 0.051
ATCAAGAC	-0.00991 ± 0.011
CCACACAA	0.0212 ± 0.012
AATTATGC	0.202 ± 0.025
GTATTAGA	0.182 ± 0.073
CATCTTGA	0.00562 ± 0.03
CTAGGGGA	0.0989 ± 0.024
AATAGTCA	0.109 ± 0.0063
ACCAGCGA	-0.0875 ± 0.13
CATCTATA	0.288 ± 0.024
ATTGCATC	0.134 ± 0.014
CACGCTCA	0.0559 ± 0.045
ATCCTCGG	-0.136 ± 0.022
CACCCCAC	0.265 ± 0.007

Sequence	PBM 8-mer E-score
CTTTACGA	-0.0477 ± 0.0036
ACGTGGCT	0.238 ± 0.019
CGGCATGC	0.154 ± 0.053
ACCTCCAG	-0.161 ± 0.079
AACCTACT	-0.0133 ± 0.062
CCGTGGAC	-0.2957 ± 0.0024
ATTCTCAA	0.123 ± 0.02
ATCCCCAT	0.104 ± 0.064
ACCGGTCC	-0.324 ± 0.028
AATCACAC	0.236 ± 0.041
CCGGATCA	-0.0752 ± 0.094
GTCCACCA	-0.0165 ± 0.0032
CGGGACCG	-0.357 ± 0.032
CGAATCAA	0.241 ± 0.054
CCTACTAG	0.107 ± 0.023
CCCAACTA	0.161 ± 0.022
CGTATCTA	0.000215 ± 0.053
GCCGCCCC	0.0266 ± 0.044
ATGCAGTA	0.0482 ± 0.088
AGTCTCTA	0.0513 ± 0.038
GGCCCATA	-0.0969 ± 0.099
CGTTTATC	-0.0397 ± 0.011
GGTCGGGA	-0.25 ± 0.0058
ACACATGG	0.194 ± 0.019
AGAACACC	0.0163 ± 0.039

Sequence	PBM 8-mer E-score
ACACATAA	0.24 ± 0.037
AAGGCGCC	0.175 ± 0.087
CATACTAC	0.0746 ± 0.039
ACTATACA	0.236 ± 0.052
GTCAACTA	0.0356 ± 0.0025
ACAAGCTC	-0.194 ± 0.011
ACAGTATC	0.185 ± 0.073
ACATAGGA	0.102 ± 0.044
CCCTATCC	-0.0867 ± 0.098
GCCATGTA	0.0368 ± 0.0029
ACGAGCCG	-0.0923 ± 0.041
GACACCGA	-0.215 ± 0.025
GCAAGCAC	-0.00775 ± 0.028
CACGGCGA	-0.0774 ± 0.0095
ATGTGATA	0.288 ± 0.051
ATATAACC	0.134 ± 0.069
AACATGCT	0.126 ± 0.0074
AATATAAG	0.249 ± 0.07
ATGATGTA	0.131 ± 0.049
CCGTGGGC	-0.2115 ± 0.0018
CCCACTGA	0.0382 ± 0.01
ATACATAT	0.258 ± 0.0069
ACAAGTCG	0.0191 ± 0.009
